Laboratory results published in PubChem BioAssay (EPA / NIEHS).
Several values for one entry are separate records, joined by “and”; a condition that tells them apart may be missing. Equal values may be shown once. Some compounds were tested as several samples or in several runs, with calls that do not always agree. Activity calls are given as the source filed them. How the source made its calls: active means hit-call score of the fitted dose curve at least 0.9, where 1 is the maximum; inactive means score below 0.9.

Assay: IUF_NPC2b_neuronal_migration_120hr: Leibniz Research Institute for Environmental Medicine (IUF) 120-hour Neural Progenitor Cell Migration Assay for Neuron Migration (NPC2b) (AID 2284300)
Description: IUF_NPC2-5 is a cell-based, multiplexed assay that uses hNPC, a human primary neural progenitor cells, with measurements taken at 72 or 120 hours after chemical dosing in a 96-well plate. Human neural progenitor cells (hNPC) are generated from human fetal brain cortex at gestational week (GW) 16-19. In the neural progenitor cell migration and differentiation assay (NPC2-5), hNPCs grown as spheres are plated on an extracellular matrix and migrate and differentiate out of the sphere core. The processes radial glia migration, neuronal and oligodendrocyte migration as well as neuronal differentiation, neuronal morphology and oligodendrocyte differentiation are studied using automated phase contrast imaging and automated fluorescence imaging in combination with high content image analysis. In parallel, the cell viability is assessed using an alamar blue viability assay and the cytotoxicity using a lactate dehydrogenase dependent membrane integrity assay.IUF_NPC2b_neuronal_migration_120hr is one of 12 assay components measured from the IUF_NPC2-5 assay. Neuronal migration distance at 120 hr is the mean distance of all neurons from the edge of the sphere core to each individual neuron (see IUF_NPC3_neuronal_differentiation_120hr). Neuronal migration is normalized to radial glia migration distance at 120 hr.Data from the IUF_NPC2b_neuronal_migration_120hr component was analyzed at the endpoint IUF_NPC2b_neuronal_migration_120hr in the positive analysis fitting direction relative to DMSO as the negative control and baseline of activity. Using a type of migration reporter, gain or loss-of-signal activity can be used to understand developmental effects.
Culture protocol: After the cell expansion period the cells are cultured for up to four weeks in which they are passaged every week as described in 3.6. Between one to three days after passaging spheres at a size of 0.3 mm are picked for the test method. For the assessment of neural progenitor cell migration and differentiation, the spheres are plated on poly-D-lysine/laminin coated 96-well flat bottom plates in differentiation medium (N2) to initiate migration and differentiation. Thereby one 0.3 mm big sphere is plated in the middle of a well. The differentiation medium consists of DMEM and Ham's F12 at a ratio of 3 to 1 supplemented with 1% N2 and 1% penicillin and streptomycin. Within 5 days NPCs radially migrate out of the sphere core and differentiate into radial glia cells (nestin positive), neurons (TUBB3 positive), oligodendrocytes (O4 positive) and astrocytes (GFAP positive). Cultivation during the test method is performed at 37C and 5% CO2 at a ph of 7.2-7.6.Exposure: 0.3 mm big hNPC are plated in the already prepared test conditions. Exposure starts at day 0 of differentiation and is continued over five days of differentiation until the experiment is terminated. Cells are fed with fresh medium at day 3 of differentiation. Therefore, half of the test condition solution (e.g. solvent control or compound dilution) is replaced by freshly prepared test condition solution.Test Method: Migration distance and cytotoxicity is determined after 72 hours based on brightfield images of each well. The assay is terminated by the assessment of cell viability and cytotoxicity as well as cell fixation after 120 h. Immunocytochemistry is performed for Hoechst positive nuclei, TUBB3 positive neurons and O4 positive oligodendrocytes. On the ICC images, migration after 120 hours, neuronal and oligodendrocyte number, neuronal morphology and neuron/oligodendrocyte specific migration is assessed. immunocytochemical staining (ICC) generates an image for each sphere. The plates are scanned using an automated high content imaging device and all nuclei and their positions are determined automatically based on their intensity and size. Images are imported to the Omnisphero software to run the image analysis that measures the following endpoints. […]

| Compound | outcome | AC50 |
| --- | --- | --- |
| COP(=O)(NC(C)=O)SC (stereo not given) | inactive | – |
| CC(C)N(C(=O)SCC(Cl)=C(Cl)Cl)C(C)C | inactive | – |
| CC[C@H](C)[C@H]1O[C@]2(C=C[C@@H]1C)C[C@@H]1C[C@@H](C/C=C(\C)[C@@H](O[C@H]3C[C@H](OC)[C@@H](O[C@H]4C[C@H](OC)[C@@H](NC)[C@H](C)O4)[C@H](C)O3)[C@@H](C)/C=C/C=C3\CO[C@@H]4[C@H](O)C(C)=C[C@@H](C(=O)O1)[C@]34O)O2 | – | 1.07 µM (active) and 3.32 µM (active) |
| CCOC(=O)CC(SP(=O)(OC)OC)C(=O)OCC (stereo not given) | inactive | – |
| COP(=O)(OC)C(O)C(Cl)(Cl)Cl (stereo not given) | inactive | – |
| CCOP(=S)(Oc1cnc(C(C)(C)C)nc1)OC(C)C (stereo not given) | inactive | – |
| CC1=NNC(=O)N(/N=C/c2cccnc2)C1 | inactive | – |
| CCOP(=S)(OCC)SCCSCC | inactive | – |
| CSC1=N[C@@](C)(c2ccccc2)C(=O)N1Nc1ccccc1 | inactive | – |
| CN1COCN(Cc2cnc(Cl)s2)C1=N[N+](=O)[O-] | inactive | – |
| CCCSP(=O)(OCC)SCCC | inactive | – |
| COP(=O)(OC)OC(Br)C(Cl)(Cl)Br (stereo not given) | – | 38.1 µM (active) |
| C=C(C)[C@H]1Cc2c(ccc3c2O[C@@H]2COc4cc(OC)c(OC)cc4[C@@H]2C3=O)O1 | inactive | 0.00958 µM (active) |
| C[N+]1(C)CCCCC1 | inactive | – |
| CCOP(=O)(OCC)Oc1cc(C)nc(C(C)C)n1 | inactive | – |
| S=C1NCCN1 | inactive | – |
| O=[N+]([O-])c1cc(C(F)(F)F)c(Cl)c([N+](=O)[O-])c1Nc1ncc(C(F)(F)F)cc1Cl | – | 0.796 µM (active) |
| CCOP(=S)(OCC)OC(Cl)C(Cl)(Cl)Cl (stereo not given) | inactive | – |
| CCCCSP(=O)(SCCCC)SCCCC | inactive | – |
| CN(C)[C@@H]1C(=O)C(C(N)=O)=C(O)[C@@]2(O)C(=O)C3=C(O)c4c(O)cccc4[C@@](C)(O)[C@H]3[C@H](O)[C@@H]12 | – | 38.7 µM (active) |
| CCOP(=S)(OCC)Oc1cc(C)nc(C(C)C)n1 | inactive | – |
| CCOP(=O)(NC(C)C)Oc1ccc(SC)c(C)c1 (stereo not given) | inactive | – |
| CON=C(C(=O)OC)c1ccccc1CON=C(C)c1cccc(C(F)(F)F)c1 | inactive | – |
| CC(=NC#N)N(C)Cc1ccc(Cl)nc1 | inactive | – |
